An excerpt weighted towards active compounds, which were near 21% of everything screened.
Pf growth 48h – P. falciparum growth inhibition at 48 hours (one generation); Potency, µM (highest dose often 28.7 µM), most hits filed as inhibitors; P. falciparum luciferase growth in erythrocytes, 48 h; 5.9% of 310,000 active; AID 504832
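Parasite viability was followed by luminescence of a genomically integrated firefly luciferase. Cultures held 0.1% parasitemia at 2% hematocrit (final), incubated under 5% CO2 at 37 C.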
Shiga toxin inh – blocks Shiga toxin action in Vero cells | Vero cells, Shiga toxin protein synthesis inhibition reporter | inhibition, % at 38.7 µM | 9.2% of 290,000 active; in the data active = inhibition mostly above about 28%, no sharp cut-off; inactive = mostly below about 43%
CHX counter – counter-screen hit for Shiga toxin inhibitors, cycloheximide. AID 2314. max response, %. cell reporter, cycloheximide protein synthesis inhibition counterscreen. 12% of 300,000 active; in the data active = max response mostly above about 13%, no sharp cut-off; inactive = mostly below about 14%; note: read at 38.3 µM for the half of the compounds with a filed dose
HCV inhibitor – HCV inhibition; Huh7.5.1 HCVcc-Cre infection, luciferase reporter, 44 h; Potency, µM (titrated, usually from 41.8 µM), most hits filed as inhibitors; 3.4% of 340,000 active
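Whole-lifecycle infectious HCVcc-Cre system; cells 1,000/well, compound then virus (~0.5 moi) added 4 h after plating, 44 h culture. Luciferase read 15 sec following 15 min substrate incubation, room temp.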
AMA1-RON2 inh – inhibitors of Plasmodium falciparum AMA1-RON2 interaction | AlphaScreen AMA1-biotinylated RON2 peptide binding | Potency, µM (doses to about 58.2 µM), hits mostly inhibitors | 0.2% of 360,000 active | AID 720542; note: nearly all actives have a fitted effect of over 45% in size
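AMA1 (3D7) with his tag at 25 nM final met compounds first, then biotinylated RON2 peptide at 25 nM; detection used donor plus acceptor beads, 10 µg/mL apiece, read by AlphaScreen after 30 min at room temperature.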
Pf growth 96h – P. falciparum growth inhibition at 96 hour, primary screen for plastid delayed-death inhibitors | P. falciparum luciferase reporter growth, 96 h | 6.9% of 320,000 active | AID 504834 | Potency, µM (top dose mostly 28.7 µM), most hits filed as inhibitors
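P. falciparum expressing integrated firefly luciferase grown in erythrocytes (2% hematocrit, 0.05% parasitemia final) with compounds for 96 hours at 37 C, 5% CO2. Growth inhibition read as loss of luminescence after adding luciferase detection reagent.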
Of the large screens only hits and unclear results are named; the others gave an inactive call. Unless noted, calls come from the whole dose curve; as a rule, active = well fitted curve in the direction sought with a large enough effect; inconclusive = small, poorly fitted or top-dose-only effect, or another doubt; inactive = no such curve, though single readings can be large; an effect the other way counts as inactive or inconclusive.

C=C(Br)Cn1c(CCC)nc2ccccc21	Pf growth 96h 10µM
CC(C)Cc1nc(N2CCCCC2)c(C#N)c2c1CCC2	Pf growth 96h 10µM
CC(C)C[C@H](NC(=O)CNC(=O)[C@H](CCC(N)=O)NC(=O)[C@H](CC(C)C)NC(=O)[C@H](CC(C)C)NC(=O)[C@H](CCCNC(=N)N)NC(=O)[C@H](CCC(N)=O)NC(=O)[C@H](CC(C)C)NC(=O)[C@H](CCCNC(=N)N)NC(=O)[C@H](C)NC(=O)CNC(=O)[C@H](CCC(=O)O)NC(=O)[C@H](CCCNC(=N)N)NC(=O)[C@H](CC(C)C)NC(=O)[C@H](CCCNC(=N)N)NC(=O)[C@H](CO)NC(=O)[C@H](CC(C)C)NC(=O)[C@H](CCC(=O)O)NC(=O)[C@H](CO)NC(=O)[C@@H](NC(=O)[C@H](Cc1ccccc1)NC(=O)[C@@H](NC(=O)CNC(=O)[C@H](CC(=O)O)NC(=O)[C@H](CO)NC(=O)[C@@H](N)Cc1cnc[nH]1)[C@@H](C)O)[C@@H](C)O)C(=O)N[C@H](C(N)=O)C(C)C	none (no result: Pf growth 48h, HCV inhibitor, AMA1-RON2 inh, Pf growth 96h)
CC(C)N1CCN(C(=O)c2ccc(NC(=O)c3ccc(Br)o3)cc2)CC1	none (no result: Shiga toxin inh, CHX counter)
COc1ccc(-c2cc(C(=O)Nc3c(F)cc(F)cc3Br)no2)cc1	Shiga toxin inh 67, CHX counter 16, Pf growth 96h 8.3µM
NC(=O)C1CCN(CC(=O)N2N=CCC2c2ccccc2)CC1 (configuration not stated)	none
COc1nc(N)nc(NC23CC4CC(CC(C4)C2)C3)n1	Pf growth 48h inconclusive, Shiga toxin inh 21, CHX counter 15
Cc1cc(NC(=O)CSc2nc(-c3cccs3)nc3ccccc23)no1	Pf growth 48h inconclusive, HCV inhibitor inconclusive (no result: Shiga toxin inh, CHX counter)
CN1CCc2c(c3c(n2C)CCN(C)C3c2ccc(F)cc2)C1c1ccc(F)cc1 (configuration not stated)	Pf growth 48h inconclusive (no result: Pf growth 96h)
CC1CCCC(NC(=O)CCC(=O)NCc2ccccc2)C1C (configuration not stated)	none
Cc1nc(Cl)sc1C(=O)Nc1ccc(C(C)(C)C)cc1	Shiga toxin inh 91, CHX counter 50
CCNC(=O)N(C)c1c(CC)nc2ccc(C(=O)N3CCN(C(=O)c4ccco4)CC3)cn12	none (no result: Pf growth 48h, Shiga toxin inh, CHX counter, HCV inhibitor, Pf growth 96h)
O=C(NN=C1CCCCCCC1)c1ccc(F)cc1	Shiga toxin inh 76, CHX counter 24
COc1ccc(NC(=O)CN2C(=O)NC3(CCCCC3C)C2=O)cc1OC (configuration not stated)	Pf growth 48h inconclusive (no result: Shiga toxin inh, CHX counter)
CCC(=O)N1CCCC(C(=O)Nc2nc3ccccc3[nH]2)CC1 (configuration not stated)	none (no result: Pf growth 48h, Shiga toxin inh, CHX counter, HCV inhibitor, Pf growth 96h)
Cc1cc(Nc2cccc(Cl)c2)nc(NCc2ccccc2)n1	Pf growth 48h 0.74µM, HCV inhibitor inconclusive, Pf growth 96h 0.47µM
Cc1ccc(NC(=S)Nc2cccnc2)c(S(=O)(=O)N2CCCCC2)c1	HCV inhibitor 11µM, Pf growth 96h inconclusive
Cc1cccc(OCCCn2ccnc2)c1	Pf growth 48h 9.3µM
CSc1nc(C)cc(OCC(=O)N/N=C/c2ccccc2O)n1	HCV inhibitor 6.3µM, Pf growth 96h inconclusive
Cc1ccc(S(=O)(=O)N(C)CC(=O)N2CCCCCC2)cc1	Pf growth 96h inconclusive
CCCCCn1c(=O)c(C(=O)Nc2cnccn2)c(O)c2ccccc21	Pf growth 48h inconclusive, HCV inhibitor 8.9µM
O=C(Nc1ccc(Cl)c(Cl)c1)c1ccco1	Shiga toxin inh 50, CHX counter 48, HCV inhibitor inconclusive
CCOc1ccc(OCCCCn2ccnc2)cc1	CHX counter 26
Cc1nn(-c2ccc(Cl)cc2)c(Cl)c1/C=N/NC(=O)c1ccc(NS(=O)(=O)c2cccs2)cc1	HCV inhibitor inconclusive (no result: Pf growth 48h, Shiga toxin inh, CHX counter, Pf growth 96h)
COc1cccc(CN2CCCC(C(=O)Nc3ccc(-c4cscn4)cc3)C2)c1 (configuration not stated)	Pf growth 48h inconclusive (no result: HCV inhibitor)
CCCn1c(COc2ccccc2OC)nc2ccccc21	CHX counter 14 (no result: Shiga toxin inh)
CCC[C@@H]1C=C(C(=O)OCC)[C@H](c2ccccc2)N1S(=O)(=O)c1ccc(C)cc1	none (no result: Pf growth 48h, Shiga toxin inh, CHX counter, HCV inhibitor, Pf growth 96h)
CC(=O)Nc1cc(NC(C)=O)ncn1	Pf growth 48h inconclusive
O=c1c(Cc2ccc(F)cc2)c(O)ccn1CCCn1ccnc1	none
Cc1c(Cl)cccc1NC(=S)Nc1ccccn1	Pf growth 96h inconclusive
CCn1cc(CNC(=S)Nc2cccc3ccccc23)cn1	HCV inhibitor inconclusive
CC(C)Cc1cc(C(=O)Nc2cc(Cl)ccc2Cl)no1	none
CCCCn1cnc2c(oc3nc4c(cc32)CCCC4)c1=O	CHX counter 26
COC(=O)C1=C(c2ccc(-c3ccccc3)c(F)c2)C[C@@H]2CC[C@H]1N2C(=O)N1CCCCC1	Pf growth 48h 10µM, HCV inhibitor inconclusive, Pf growth 96h inconclusive (no result: Shiga toxin inh, CHX counter)
CCNC(=O)N(C)C[C@H]1N[C@@](CC)(C(=O)OC)[C@H]2C(=O)N(C)C(=O)[C@@H]12	none (no result: Pf growth 48h, Shiga toxin inh, CHX counter, Pf growth 96h)
Cc1ccccc1-n1nnnc1SCC(=O)NNC(=O)c1ccc(NC(=O)CC#N)cc1	Pf growth 96h inconclusive (no result: Shiga toxin inh, CHX counter)
O=C1c2ccccc2CCCC12N=NCC2c1cccc2ccccc12 (configuration not stated)	Pf growth 48h 2.6µM, HCV inhibitor 2.8µM, Pf growth 96h 1.9µM
O=C(CCN1CCN(c2ccccc2)CC1)Nc1ccc(Cl)cc1	Pf growth 96h 3.7µM
O=C(Nc1cc(Br)ccc1O)c1cc(-c2ccc3c(c2)OCO3)on1	Pf growth 48h inconclusive, Shiga toxin inh 77, CHX counter 15
CC(=O)Nc1cccc(/C(C)=N/Nc2ccc(S(=O)(=O)Nc3ccccc3C(=O)O)cc2[N+](=O)[O-])c1	AMA1-RON2 inh inconclusive (no result: Pf growth 48h, Shiga toxin inh, CHX counter, Pf growth 96h)
Nc1ccc2c3c(ccc([N+](=O)[O-])c13)CC2	AMA1-RON2 inh 28µM (no result: Pf growth 48h, Shiga toxin inh, CHX counter, HCV inhibitor, Pf growth 96h)
CN1C2CCC1C(COC(=O)c1ccccc1)C(O)C2 (configuration not stated)	Pf growth 48h inconclusive
CCC(C)(C)C1CCc2[nH]nc(C(=O)NCc3ccccn3)c2C1 (configuration not stated)	Pf growth 48h 15µM, Pf growth 96h 9.3µM (no result: Shiga toxin inh, CHX counter)
Cc1ccc(-n2ncc3c(NCCCOC(C)C)ncnc32)c(C)c1	Pf growth 48h inconclusive, Pf growth 96h inconclusive
CC(=O)c1cccc(CN2CCC(CO)(CCOc3ccccc3)CC2)c1	Pf growth 96h inconclusive
CCSc1ccc2cc(OC)ccc2[n+]1CC	Pf growth 48h 0.738µM, Pf growth 96h inconclusive
Cc1cc(N/N=C/c2cccc(Cl)c2)nc(NCc2ccccc2)n1	Pf growth 48h 0.83µM, CHX counter 23, HCV inhibitor 13µM, Pf growth 96h inconclusive
Cc1[nH]c2ccccc2c1C(=O)CN1CCN(C/C=C/c2ccccc2)CC1	Pf growth 48h 8.3µM, HCV inhibitor inconclusive, Pf growth 96h inconclusive
O=C(NCc1ccccc1)C(c1ccccn1)N(C(=O)c1csnn1)c1ccccc1F (configuration not stated)	none
CCCn1c2c(c(O)c(C(=O)Nc3ncccc3C)c1=O)CCCC2	HCV inhibitor 11µM
CC(=O)NC(CC(C)C)C(=O)NC(Cc1ccccc1)C(N)=O (configuration not stated)	CHX counter 8.8, Pf growth 96h inconclusive
COc1ccc(C(=O)c2c3ccccc3[n+]([O-])n2CCC(N)=O)cc1	Pf growth 48h inconclusive (no result: Shiga toxin inh, CHX counter)
O=C(C1CC(=O)N(c2ccccc2)C1)N1CCN(c2ccccc2)CC1 (configuration not stated)	none

Source: PubChem
